The values below come from PubChem BioAssay AID725 (NMMLSC, 2007).

The inhibition is the drop in the measured response relative to a control, in per cent.

Fewer than 10 of roughly 1,300 compounds were called active. The list is a sample of the results. Values without a mark were called inactive. The rule behind the calls is not given here.

The test deals with N-formyl peptide receptor 2 (Homo sapiens) (UniProt P25090). Description: FPRL1 fluorescent ligand binding inhibitors, primary screen, selectivity assay for FPR ligand SAR project, cell-based, flow cytometry, HTS counterscreen (AID 725). As to conditions: FPRL1-expressing cells, stronger effect = higher value, concentration not given here. For orientation: In flow cytometry, cells or beads pass a laser one at a time.
Sequence of N-formyl peptide receptor 2 (Homo sapiens) (P25090 whole entry, looked up): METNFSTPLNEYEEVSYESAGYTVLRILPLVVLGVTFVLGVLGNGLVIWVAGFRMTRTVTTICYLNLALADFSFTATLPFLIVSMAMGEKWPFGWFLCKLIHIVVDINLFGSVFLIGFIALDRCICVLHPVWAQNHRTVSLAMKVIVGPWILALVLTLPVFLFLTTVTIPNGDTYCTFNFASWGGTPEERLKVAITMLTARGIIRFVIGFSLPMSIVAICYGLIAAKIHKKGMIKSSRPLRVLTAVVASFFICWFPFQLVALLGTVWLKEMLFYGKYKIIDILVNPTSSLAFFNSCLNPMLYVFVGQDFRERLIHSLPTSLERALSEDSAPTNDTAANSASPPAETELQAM
On to `O=C1C(=O)N(CCc2c[nH]c3ccccc23)C(c2cccnc2)/C1=C(/O)c1ccc(Cl)cc1` (centres undefined), for which the inhibition is -0.1%.

For the compound `CCCCCCN1C(=O)C(=O)/C(=C(\O)c2ccccc2)C1c1ccc(C(C)C)cc1` (centres undefined), the inhibition was -2.5%.

`O=C1C(=O)N(c2cccnc2)C(c2cccc(F)c2)/C1=C(/O)c1ccccc1` (centres undefined): the inhibition is -1.7%.

Turning to `Cc1nnc(N2C(=O)C(O)=C(C(=O)c3cccs3)C2c2ccccc2)s1` (centres undefined), the inhibition is 1.7%.

In the case of `C=CCOc1ccccc1/C=C1/C(=O)NN(c2ccc(C)c(Cl)c2)C1=O`, the inhibition was -5.7%.

Take `CC(C)OC(=O)c1c(NC(=O)C2CCCC2)sc2c1CCCC2`: the inhibition was -0.2%.

`Cc1sc(NC(=O)C2C3CCC(O3)C2C(=O)O)c(C(N)=O)c1-c1ccc(C(C)C)cc1` (centres undefined): the inhibition was -4.5%.

As to `CCOC(=O)c1c(NC(=O)c2ccccc2C)sc2c1CCC(CC)C2` (centres undefined), the inhibition is -9.3%.

As for `O=c1c(-c2cccc(Cl)c2)c(C(F)(F)F)oc2c(CN3CCOCC3)c(O)ccc12`, the inhibition was 3.4%.

Consider `CCCCCCN1C(=O)C(=O)/C(=C(/O)c2ccccc2)C1c1ccc(Br)cc1` (centres undefined), for which the inhibition is 0.8%.

For `Cc1ccc(C2/C(=C(\O)c3ccccc3)C(=O)C(=O)N2CCN2CCNCC2)cc1` (centres undefined), the inhibition is 7.6%.

In the case of `O=C(Nc1cccc(C(=O)N(Cc2ccccc2)Cc2ccccc2)c1)[C@@H]1[C@H]2C[C@H]3[C@@H]1C(=O)O[C@H]3C2`, the inhibition is 3.8%.

On to `COC(=O)c1c(NC(=O)c2cccs2)sc(C)c1C`, for which the inhibition was 1.5%.

Regarding `O=C1C(=O)N(c2ccc(Br)cc2)C(c2ccc(Br)cc2)/C1=C(/O)c1ccccc1` (centres undefined), the inhibition is 0.2%.

Consider `O=C(c1ccccc1Br)N(Cc1ccc(F)cc1)Cc1ccco1`, for which the inhibition was -2%.

As for `O=C1C(=O)N(CCN2CCOCC2)C(c2ccncc2)/C1=C(\O)c1ccccc1` (centres undefined), the inhibition is 0.7%.

For `O=C(CCCC(=O)c1ccccc1)Nc1cc(F)ccc1F`, the inhibition was -27.4%.

For `CN(C)CCN1C(=O)C(O)=C(C(=O)c2cc3ccccc3o2)C1c1cccc(Oc2ccccc2)c1` (centres undefined), the inhibition is 1.3%.

Regarding `COc1ccc(C2C(C(=O)c3ccc(C)o3)=C(O)C(=O)N2Cc2cccnc2)cc1OC` (centres undefined), the inhibition is 2.3%.

For `CC(C)OC(=O)c1c(NC(=O)C2CCCCC2)sc2c1CCCC2`, the inhibition is -2.7%.

`Cc1ccc(C(=O)O)cc1NC(=O)C1C2CCC(C2)C1C(=O)O` (centres undefined): the inhibition is 3.8%.

`CCc1cccc(C)c1NC(=S)N(Cc1ccco1)C(C)c1cccs1` (centres undefined): the inhibition was -5.9%.

In the case of `COc1ccc(C2C(C(=O)c3cccs3)=C(O)C(=O)N2Cc2cccnc2)cc1OC` (centres undefined), the inhibition is -3.8%.

For `CCOC(=O)c1sc(N2C(=O)C(=O)/C(=C(/O)c3ccccc3)C2c2ccc(O)c(OC)c2)nc1C` (centres undefined), the inhibition is 0.2%.

With `O=C1O[C@@H]2C[C@H]3C[C@@H]2[C@@H]1[C@H]3C(=O)N1CCc2ccccc21`, the inhibition is -14.7%.

As for `COc1ccccc1C1/C(=C(\O)c2ccccc2)C(=O)C(=O)N1c1ccc(C)c(Cl)c1` (centres undefined), the inhibition is -1.5%.

For the compound `CCC(=O)N1c2ccccc2CC1C(=O)N1CCN(CC)CC1` (centres undefined), the inhibition was 5.1%.

Take `COC(=O)c1c(NC(=O)c2cc(OC)c(OC)c(OC)c2)sc(C)c1C`: the inhibition is -10.3%.

Turning to `Cc1cccc(N2C(=O)CSC2c2ccc(Br)cc2)c1` (centres undefined), the inhibition was -3.9%.

With `COCCN1C(=O)C(=O)/C(=C(/O)c2ccccc2)C1c1ccc(C(C)C)cc1` (centres undefined), the inhibition is 3.7%.

As to `CCOc1ccc(/C(O)=C2\C(=O)C(=O)N(c3nnc(C)s3)C2c2ccc(Br)cc2)cc1` (centres undefined), the inhibition was 1.9%.

`COc1cc(C)nc(N(CCC(C)C)S(=O)(=O)c2ccc(C)cc2)n1`: the inhibition is -7.7%.

Take `O=C(c1ccc(Br)cc1)N(Cc1ccco1)Cc1ccccc1F`: the inhibition was 27.5%.

In the case of `O=c1c(-c2ccc(Cl)cc2)c(C(F)(F)F)oc2c(CN3CCCCC3)c(O)ccc12`, the inhibition is 2.2%.

Regarding `CCOC(=O)C1=C(C)N(c2ccc(C)cc2)C(=O)/C1=C\c1ccccc1OC`, the inhibition is -4.9%.

As for `CCCCn1c(=O)c2oc3ccccc3c2n(Cc2ccccc2F)c1=O`, the inhibition was -2.7%.

As to `Cc1ccc(C)c(Cn2c(=O)cc(C)c3c(C)nn(-c4ccccc4)c32)c1`, the inhibition was -16.2%.

For the compound `CC(O)CN1C(=O)C(=O)/C(=C(\O)c2ccccc2)C1c1cccnc1` (centres undefined), the inhibition was 1.7%.

As for `COC(=O)c1c(NC(=O)c2cccc(Br)c2)sc(C)c1C`, the inhibition was 3.3%.

For `COc1ccccc1C(=O)NC(C)c1nc2ccccc2n1Cc1ccccc1C` (centres undefined), the inhibition was -0.5%.

Turning to `CCOc1ccccc1C(=O)N(Cc1ccc(Cl)cc1)Cc1ccco1`, the inhibition was -14.6%.

Take `O=C1C(=O)N(c2nncs2)C(c2cccs2)/C1=C(/O)c1ccc(F)cc1` (centres undefined): the inhibition was -5.3%.

As to `COc1ccc(OC)c(C2/C(=C(\O)c3ccccc3)C(=O)C(=O)N2CCC(=O)O)c1` (centres undefined), the inhibition was -4.7%.

In the case of `CCOC(=O)c1c(NC(=O)c2ccc(Br)cc2)sc(C)c1C`, the inhibition is 9.7%.

As to `CCN1C(=O)C(O)(CC(=O)c2ccc3c(c2)OCO3)c2ccccc21` (centres undefined), the inhibition is -4.3%.

As to `CCN1C(=O)C(=C2CCCC2)N(CC)C1=O`, the inhibition is 8%.

Take `CCOC(=O)c1c(NC(=O)c2cccc(Cl)c2)sc(C)c1C`: the inhibition is 6.4%.

For `CCOC(=O)c1cc(C(C)C)sc1NC(=O)CCCC(=O)O`, the inhibition is -4.7%.

`CCc1c(C)sc(NC(=O)C2C3C=CC(C3)C2C(=O)O)c1C(=O)OC(C)C` (centres undefined): the inhibition is -6%.

Regarding `CCCN(C(=O)[C@H]1[C@@H]2C[C@@H]3[C@H]1C(=O)O[C@@H]3C2)c1ccccc1OCC`, the inhibition was 9.1%.

As to `CCOC(=O)c1cnn2c(=O)c3c(n(CC)c12)CCN(Cc1ccc(OC)cc1)C3`, the inhibition is 1.3%.

For `COCCCN1C(=O)C(=O)/C(=C(/O)c2ccccc2)C1c1ccc(Br)cc1` (centres undefined), the inhibition was 3.8%.

Turning to `O=C(c1ccc(F)cc1)N(Cc1ccco1)Cc1ccccc1Cl`, the inhibition was -1.7%.

As for `O=C(CSc1nnc(-c2ccco2)o1)c1cccc2ccccc12`, the inhibition was -5.2%.

For the compound `O=C(O)CCN1C(=O)C(=O)/C(=C(/O)c2ccccc2)C1c1ccc(Br)cc1` (centres undefined), the inhibition is -4.1%.

For `Cc1ccc(/C(O)=C2\C(=O)C(=O)N(CCN3CCOCC3)C2c2cccs2)cc1` (centres undefined), the inhibition is -5.9%.

With `CCN(CC)C(=O)c1c(NC(=O)c2ccccc2F)sc2c1CCC(C)C2` (centres undefined), the inhibition is 2.2%.

As for `Cc1cccc(C(CC(=O)O)NS(=O)(=O)c2ccc(C)cc2C)c1` (centres undefined), the inhibition was -12.7%.

In the case of `CCOC(=O)COc1ccc2c(=O)c(-c3ccccc3OC)c(C(F)(F)F)oc2c1`, the inhibition was -6.1%.

Take `Cc1ccc(C2/C(=C(\O)c3ccccc3)C(=O)C(=O)N2c2nnc(C)s2)cc1` (centres undefined): the inhibition is -1.8%.

With `COc1ccc(C2C(C(=O)c3ccco3)=C(O)C(=O)N2c2nnc(C)s2)cc1OC` (centres undefined), the inhibition is 1.1%.

For `CN1C(=O)c2ccccc2C(C(=O)N2CCCCC2)C1c1cccs1` (centres undefined), the inhibition was -3.9%.

Turning to `Cc1cc(C)cc(N2C(=O)CSC2c2c(F)cccc2Cl)c1` (centres undefined), the inhibition was -8.8%.

For `COc1ccc(C2C(C(=O)N3CCCC(C)C3)c3ccccc3C(=O)N2C)cc1` (centres undefined), the inhibition is 2.3%.

As to `COc1cccc(C2C(C(=O)c3cc4ccccc4o3)=C(O)C(=O)N2CCN2CCOCC2)c1` (centres undefined), the inhibition was 2.7%.

Consider `COC(=O)c1c[nH]n2c(=O)c3c(nc12)C(=O)N(Cc1ccccc1)C3`, for which the inhibition is -4.5%.

With `CCc1c(C)nc2c(-c3ccc(OC)c(OC)c3)c(C)[nH]n2c1=O`, the inhibition is -1.3%.

Turning to `COC(=O)c1ccc(-c2ccco2)n1CC(=O)Nc1c(C)cc(C)cc1C`, the inhibition is -13.6%.

In the case of `COc1ccc(CN2CCc3c(c(=O)n4ncc(C(=O)O)c4n3C)C2)cc1`, the inhibition is -3.9%.

For `COC(=O)c1c(NC(=O)c2cncc(Br)c2)sc2c1CCCC2`, the inhibition is -1.3%.

As for `Cc1ccc(C2/C(=C(\O)c3ccc(Cl)cc3)C(=O)C(=O)N2CCN2CCOCC2)cc1` (centres undefined), the inhibition is 0.3%.

In the case of `CC(C)c1ccc(C2/C(=C(\O)c3ccccc3)C(=O)C(=O)N2CCC(=O)O)cc1` (centres undefined), the inhibition is 7.3%.

With `CC(C)c1ccc(C2/C(=C(\O)c3ccc(F)cc3)C(=O)C(=O)N2CCN2CCOCC2)cc1` (centres undefined), the inhibition is 5.6%.

Turning to `CCCOc1ccc(/C(O)=C2\C(=O)C(=O)N(CCN3CCOCC3)C2c2ccc(C(C)C)cc2)cc1C` (centres undefined), the inhibition is -8.4%.

As to `Cc1cc(C)cc(N2C(=O)N(c3ccccc3Cl)C3CS(=O)(=O)CC32)c1` (centres undefined), the inhibition was 2.6%.

For `CCCN(C(=O)[C@H]1[C@@H]2C[C@@H]3[C@H]1C(=O)O[C@@H]3C2)c1ccccc1F`, the inhibition is 15.9%.

`CN(C)c1ccc(C2C(C(=O)c3ccco3)=C(O)C(=O)N2CC2CCCO2)cc1` (centres undefined): the inhibition is -0.8%.

As to `Cc1ccc(C2CC(c3ccccc3)n3ncnc3N2C(=O)c2ccccc2)cc1` (centres undefined), the inhibition was -21.4%.

Consider `O=C1C(=O)N(Cc2cccnc2)C(c2cccc(Br)c2)/C1=C(\O)c1ccccc1` (centres undefined), for which the inhibition was 4.9%.

For `C=CCN1C(=O)C2(/C(=C(/O)c3ccc(C)cc3)C(=O)C(=O)N2CC2CCCO2)c2ccccc21` (centres undefined), the inhibition is 0.9%.

For `Cc1ccc(S(=O)(=O)NC(CC(=O)O)c2cccc(Cl)c2)c(C)c1` (centres undefined), the inhibition was -6.5%.

With `Cc1cccc(C(=O)N(Cc2ccco2)Cc2ccccc2F)c1`, the inhibition is 14.7%.

Regarding `Cc1ccc(N2C(=O)CSC2c2ccc(C(C)(C)C)cc2)cc1C` (centres undefined), the inhibition was -24.8%.

For `CCOC(=O)C1=C(C)N(c2ccc(C)c(C)c2)C(=O)/C1=C\c1ccccc1OC`, the inhibition is -8.1%.

As for `CCOc1ccc(C2/C(=C(/O)c3ccccc3)C(=O)C(=O)N2CC(C)O)cc1` (centres undefined), the inhibition was -1.6%.

For the compound `COc1ccc(C2C(C(=O)c3cc4ccccc4o3)=C(O)C(=O)N2CCN(C)C)cc1OC` (centres undefined), the inhibition was 9.3%.

Regarding `COc1ccc(C2/C(=C(\O)c3ccc(C)cc3)C(=O)C(=O)N2CCN2CCOCC2)c(OC)c1` (centres undefined), the inhibition is -7%.

`Cc1cc(C)c(NC(=O)CSc2nncn3c2cc2occc23)c(C)c1`: the inhibition was 12%.

In the case of `Cc1ccc(Oc2c(C(F)(F)F)oc3c(CN4CCC(C)CC4)c(O)ccc3c2=O)cc1`, the inhibition is -2.8%.
